About 2,000 (36%) of roughly 5,500 compounds were called active. Another 18% or so got no clear call; they are omitted. Cut-off read from the data, not from the text of the source: active = normalized growth mostly below about 0.91 (no sharp cut-off); inconclusive = no clear call, values can overlap the other calls; inactive = mostly above about 0.92. Some of the results follow.
Assay: chemical genetic growth profiling, strain panel (AID 1159580);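 note: tested at 20 µM; growth read once vehicle control cultures reached saturation at 30 °C; 1 = growth at the plate median or of vehicle wells; lower values mean less growth of the strain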
Conditions: S. cerevisiae deletion strains, growth OD

Measured: normalized growth

CN(C)c1ccc(C(=C2C=CC(=[N+](C)C)C=C2)c2ccc(N(C)C)cc2)cc1
active: locus YJR043C, strain POL32, active compounds read low 0.373 | locus YJR066W, strain TOR1, active compounds read low 0.0572 | locus YKL009W, strain mrt4, active compounds read low 0.538 | locus YKL068W, active compounds read low 0.431 | locus YKL085W, strain MDH1 (second series), active compounds read low 0.429 | locus YKL085W, strain MDH1, active compounds read low 0.429 | locus YKL160W, strain elf1, active compounds read low 0.44 | locus YKR001C, strain vps1, active compounds read low 0.514 | locus YKR026C, strain gcn3, active compounds read low 0.573 | locus YKR091W, strain srl3, active compounds read low 0.536 | locus YLL001W, strain dnm1, active compounds read low 0.605 | locus YLL026W, active compounds read low 0.536 | locus YLL041C, strain sdh2, active compounds read low 0.468 | locus YLR027C, strain aat2, active compounds read low 0.449 | locus YLR058C, strain SHM2, active compounds read low 0.364 | locus YLR102C, strain apc9, active compounds read low 0.449 | locus YLR113W, strain HOG1, active compounds read low 1.5 [resistant] | locus YLR221C, strain rsa3, active compounds read low 0.457 | locus YLR258W, strain gsy2, active compounds read low 0.527 | locus YLR262C, strain YPT6 (second series), active compounds read low 0.65 | locus YLR268W, strain sec22, active compounds read low 0.553 | locus YLR320W, strain mms22, active compounds read low 0.558 | locus YLR330W, strain CHS5, active compounds read low 0.355 | locus YLR342W, strain FKS1 (second series), active compounds read low 0.388 | locus YLR342W, strain FKS1, active compounds read low 0.499 | locus YLR370C, strain arc18, active compounds read low 0.564 | locus YLR371W, strain rom2, active compounds read low 0.489 | locus YLR384C, strain iki3, active compounds read low 0.486 | locus YLR418C, strain cdc73, active compounds read low 0.769 | locus YML016C, strain PPZ1, active compounds read low 0.345 | locus YML032C, strain rad52, active compounds read low 0.583 | locus YML120C, strain ndi1, active compounds read low 0.554 | locus YML124C, strain tub3, active compounds read low 0.48 | locus YMR058W, strain fet3, active compounds read low 0.59 | locus YMR078C, strain ctf18, active compounds read low 0.546 | locus YMR125W, strain sto1, active compounds read low 0.617 | locus YMR129W, active compounds read low 0.505 | locus YMR205C, strain PFK2, active compounds read low 0.688 | locus YMR223W, strain ubp8, active compounds read low 0.524 | locus YMR231W, strain pep5, active compounds read low 0.558 | locus YMR307W, strain GAS1, active compounds read low 0.562 | locus YNL067W, strain RPL9B, active compounds read low 0.315 | locus YNL071W, strain lat1, active compounds read low 0.573 | locus YNL183C, strain NPR1, active compounds read low -0.00369 | locus YNL209W, strain ssb2, active compounds read low 0.435 | locus YNL233W, strain BNI4, active compounds read low 0.338 | locus YNL248C, strain rpa49, active compounds read low 0.6 | locus YNL250W, strain rad50, active compounds read low 0.597 | locus YNL271C, strain bni1, active compounds read low 0.458 | locus YNL298W, strain CLA4, active compounds read low 0.511 | locus YNL307C, strain MCK1, active compounds read low 0.521 | locus YNL322C, strain KRE1 (second series), active compounds read low 0.626 | locus YNL322C, strain KRE1, active compounds read low 0.318 | locus YNR049C, strain mso1, active compounds read low 0.547 | locus YNR052C, strain pop2, active compounds read low 0.497 | locus YOL147C, strain pex11, active compounds read low 0.501 | locus YOR001W, strain rrp6, active compounds read low 0.55 | locus YOR061W, strain CKA2, active compounds read low 0.335 | locus YOR069W, strain VPS5, active compounds read low 0.33 | locus YOR070C, strain gyp1, active compounds read low 0.466 | locus YOR080W, strain dia2, active compounds read low 0.569 | locus YOR083W, strain WHI5, active compounds read low 0.547 | locus YOR106W, strain vam3, active compounds read low 0.505 | locus YOR136W, strain idh2, active compounds read low 0.549 | locus YOR144C, strain elg1, active compounds read low 0.483 | locus YOR184W, strain ser1, active compounds read low 0.604 | locus YOR231W, strain MKK1, active compounds read low 1.28 [resistant] | locus YOR265W, strain rbl2, active compounds read low 0.469 | locus YOR270C, strain vph1, active compounds read low 0.762 | locus YOR290C, strain snf2, active compounds read low 0.636 | locus YOR316C, strain cot1, active compounds read low 0.454 | locus YPL051W, strain arl3, active compounds read low 0.488 | locus YPL055C, strain LGE1, active compounds read low 0.408 | locus YPL078C, strain atp4, active compounds read low 0.643 | locus YPL106C, strain sse1, active compounds read low 0.77 | locus YPL240C, strain hsp82, active compounds read low 0.466 | locus YPL241C, strain CIN2, active compounds read low 0.316 | locus YPL256C, strain CLN2, active compounds read low 1.48 [resistant] | locus YPR119W, strain clb2, active compounds read low 0.472 | locus YPR141C, strain kar3, active compounds read low 0.559 | locus YPR163C, strain tif3, active compounds read low 0.517 | locus YPR167C, strain met16, active compounds read low 0.49 | strain wtn01, active compounds read low 0.535
inactive: locus YLR039C, strain RIC1, active compounds read low 0.713 | locus YLR262C, strain YPT6, active compounds read low 0.753 | locus YLR357W, strain rsc2, active compounds read low 1.04 | locus YOL012C, strain htz1 1.5

Source: PubChem BioAssay AID1159580 (chemical genetic matrix, 2015)
